Compound activity from PubChem.
A selection: hits, their analogues and other compounds. The true share with any hit is near 9.4%.
FLuc modulator: inhibits or activates purified firefly luciferase, miR-21 counter-screen; purified FLuc, Km substrates, luminescence inhibition; P08659; AID 588342; 360,000 tested, 6.9% active; Potency, µM (titrated, usually from 57.5 µM), without a hit: top-dose activity change, negative = inhibition, actives largely listed as inhibitors;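 also: plate controls were vehicle for no effect and reference inhibitor for full effect; nearly all actives have a fitted effect of over 55% in size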
Target sequence (P08659 whole entry, looked up): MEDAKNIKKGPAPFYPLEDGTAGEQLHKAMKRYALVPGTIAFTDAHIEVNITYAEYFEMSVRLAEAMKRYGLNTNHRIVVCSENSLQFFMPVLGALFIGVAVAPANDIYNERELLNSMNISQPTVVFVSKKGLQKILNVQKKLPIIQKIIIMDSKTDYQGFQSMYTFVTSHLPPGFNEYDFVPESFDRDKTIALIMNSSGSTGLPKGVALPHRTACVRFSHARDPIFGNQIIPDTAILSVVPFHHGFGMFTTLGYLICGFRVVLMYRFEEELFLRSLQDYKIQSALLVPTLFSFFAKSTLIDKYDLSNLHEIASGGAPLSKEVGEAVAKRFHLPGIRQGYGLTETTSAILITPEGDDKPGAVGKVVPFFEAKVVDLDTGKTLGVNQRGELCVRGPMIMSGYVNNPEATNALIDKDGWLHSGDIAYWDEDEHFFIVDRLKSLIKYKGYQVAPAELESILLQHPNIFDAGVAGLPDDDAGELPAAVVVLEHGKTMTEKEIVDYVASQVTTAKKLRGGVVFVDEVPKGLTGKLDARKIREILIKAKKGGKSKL
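Biochemical qHTS of compounds, final roughly 60 µM downward over six points, against 10 nM purified firefly luciferase using Km concentrations of substrates (10 uM D-luciferin, 10 uM ATP) in Tris acetate pH 7.5 buffer; luminescence output.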
NPC1 prom act: activates the NPC1 promoter | 320,000 tested, 2.4% active | AID 485313 | Potency, µM (series often up to 9.22 µM), without a hit: at the top dose activation, most hits filed as activators | Huh7 NPC1 promoter luciferase reporter, 24 h; also: % of control where 0% means no effect; nearly all actives have a fitted effect of over 60% in size
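In 1536-well qHTS, Huh7 cells harboring an NPC1 promoter–luciferase construct received compound for 24 h; activation was quantified by luminescence following luciferase reagent addition.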
ELG1 repair inh: inhibitors of ELG1-dependent DNA repair in HEK293T cells; HEK293T ELG1-luciferase reporter, luminescence, 16 h; DNA damage induced by 5-fluorouridine; Potency, µM (titrated, usually from 46.1 µM), for inactives: at the highest dose activity change, negative = inhibition, usual class: inhibitors; 330,000 tested, 2.3% active; AID 504467; also: % is scaled to controls: 0 for no effect and ±100 for the full control effect; nearly all actives have a fitted effect of over 55% in size
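5-Fluorouridine DNA damage + compound/DMSO, 2,000 cells/well, 16 h, 37 °C/5% CO2. ONE-Glo, 30 min RT, luminescence. Readout = decrease in reporter signal.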
Rab9 prom act: activators of Rab9 promoter | Huh7 Rab9 promoter-luciferase reporter, luminescence, 24 h | Potency, µM (doses to about 9.22 µM), inactives show at the highest dose activation, negative = inhibition, actives largely listed as activators | 320,000 tested, 2.8% active | AID 485297; also: % of control where 0% means no effect; nearly all actives have a fitted effect of over 60% in size
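Huh7 reporter line, Rab9 promoter upstream of luciferase. Compound exposure 24 h at 37 °C in reduced-serum medium with 10% FBS. Read-out: luminescence.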
SMN2 splice up: increases expression of the SMN2 splice variant; HEK293 SMN2-luciferase splicing reporter, luminescence, 30-36 h; Potency, µM (top dose mostly 46.1 µM), inactives show top-dose activity change, positive = activation, actives largely listed as activators; 210,000 tested, 2.8% active; AID 1458; also: % of control where 0% means no effect; nearly all actives have a fitted effect of over 55% in size
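HEK293 cells carry an SMN2 minigene-luciferase reporter in which exon 7 inclusion puts luciferase in frame. Cells were seeded at 2000 cells/well, attached for 10-12 hours, then exposed to compounds for 30-36 hours at 37C before ONE-Glo luminescence.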
ELG1 genotox: genotoxicity induction in ELG1-luciferase HEK293T cells. AID 504466. HEK293T ELG1-luciferase reporter, luminescence, 16 h. 330,000 tested, 1.3% active. Potency, µM (series often up to 46 µM), for inactives: top-dose activity change, positive = activation, usual class: activators; also: % of control where 0% means no effect; nearly all actives have a fitted effect of over 60% in size
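Screening used a luciferase reporter fused to human ELG1 in HEK293T cells. Luminescence was read on a CCD plate imager after 16 hr exposure and 30 min ONE-Glo incubation.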
An asterisk follows results filed as active; ? = inconclusive; · = not tested or not shown; [ ] = remark or other dose. Calls follow the shape of the dose curve; as a rule, active = well fitted curve in the direction sought with a large enough effect; inconclusive = small, poorly fitted or top-dose-only effect, or another doubt; inactive = no such curve, though single readings can be large; an effect the other way counts as inactive or inconclusive. Potency is read from the fitted curve at half-maximal effect.

SMILES	FLuc modulator	NPC1 prom act	ELG1 repair inh	Rab9 prom act	SMN2 splice up	ELG1 genotox
O=C(Nc1nccs1)c1ccc(N2C(=O)[C@@H]3[C@H](C2=O)[C@H]2C=C[C@@H]3C2)cc1	27µM*	2.5µM*	?	3.5µM*	·	?
CC1(c2ccccc2)NC(=O)N(CC(=O)Nc2cccc(/C=C/c3ccccn3)c2)C1=O (stereo not given)	19µM*	0%	?	10%	·	-8%
Cc1ccc(-c2csc(NC(=O)c3ccc(C)o3)n2)cc1	?	-1%	13%	-2%	-4%	0%
CCc1ccccc1Nc1nn2c(=O)c3ccc(C(=O)NC(C)c4ccccc4)cc3nc2s1 (stereo not given)	-3%	·	·	·	·	·
COc1cccc(NC(=O)CN(C)S(=O)(=O)c2ccc3nc(C)sc3c2)c1	2%	·	·	·	-18%	·
COc1ccc2nc(NC(=O)c3ccc(NC(=O)C4CCCO4)cc3)sc2c1 (stereo not given)	9.5µM*	21%	?	18%	·	-10%
COc1ccc(-n2c(Cc3ccccc3)nnc2SCc2nc(-c3cccs3)no2)cc1	-17%	·	·	·	2%	·
COc1cccc(/C=N/NC(=O)C(C)Cn2cnc3ccccc32)c1 (stereo not given)	15µM*	-3%	?	-5%	·	-7%
CC(=O)Nc1ccc(-c2csc(-c3cccnc3)n2)cc1	7.6µM*	2.8µM*	?	?	·	6.5µM*
O=C(Nc1cccc(F)c1)Nc1cccc(Cl)c1	24µM*	29%	?	?	·	-2%
COc1cc(C(=O)NCCc2sc(-c3cccc(F)c3)nc2C)cc(OC)c1OC	-3%	·	·	·	·	·
Cn1c(SCc2ccc(F)cc2)nnc1-c1ccccn1	?	4.5µM*	?	2.2µM*	?	?
Cc1ccc2nc(C(C)O)[nH]c2c1 (stereo not given)	-8%	8%	10%	-4%	2%	0%
COc1ccc(-c2cc(C(=O)NNC(=S)NC(=O)c3c(-c4ccccc4)noc3C)[nH]n2)cc1	9.5µM*	-4%	?	2%	-8%	-8%
COc1cccc(C(=O)Nc2nnc(-c3ccccc3)s2)c1	4.8µM*	1.4µM*	?	1.6µM*	·	?
COc1ccc2c(c1)CCc1c(C(=O)N(C)c3ccccc3)noc1-2	13µM*	?	?	?	5µM*	?
Fc1ccccc1Nc1n[nH]c(=S)s1	?	14%	?	?	13µM*	?
CCOc1ccc(CC(=O)NCCS(=O)(=O)N2CCN(c3ccccc3OC)CC2)cc1	-6%	·	·	·	·	·
Cc1ccc2[nH]c(=O)c(CN(CCCN(C)C)C(=O)Nc3ccc(Cl)cc3)cc2c1	4%	-7%	4%	?	9%	13%
Cc1cc(C)c2c(N)c(C(=O)c3ccccc3)oc2n1	24µM*	·	·	·	-7%	·
COc1ccc2c(CNCc3cccs3)c(C(=O)O)n(Cc3ccccc3C)c2c1	-3%	·	·	·	·	·
COc1cc(-c2nc3cnccn3c2Nc2ccc(C)cc2)ccc1O	-9%	1%	?	-3%	18µM*	13µM*
CCOC(=O)c1c(NC(=O)c2ccc(S(=O)(=O)N(C)C3CCCCC3)cc2)sc2c1CCN(C(C)C)C2	-1%	·	·	·	·	·
COc1ccc2c(c1)CCc1c(C(=O)NCCN3CCOCC3)noc1-2	-16%	-1%	4%	-3%	-6%	2%
CCOc1ccccc1C(=O)Nc1cccc2ccc(C)nc12	-2%	·	·	·	·	·
SMILES	FLuc modulator	NPC1 prom act	ELG1 repair inh	Rab9 prom act	SMN2 splice up	ELG1 genotox
CC(=O)c1ccc(NC(=S)NC(=O)/C=C/c2ccccc2)cc1	-10%	29%	?	?	·	11%
COc1ccc(CCNc2nc(-c3cccnc3)cs2)cc1OC	12µM*	2%	?	3%	-33%	-10%
O=C(N/N=C/c1cc([N+](=O)[O-])ccc1O)NC12CC3CC(CC(C3)C1)C2	?	14%	?	-2%	-36%	15µM*
Nc1c2c(nc3sc4c(c13)CCCCC4)CCCCC2	1.7µM*	1.4µM*	?	1.6µM*	?	?
O=C(Nc1ccc(-c2ccccc2)cc1)c1ccccc1	-1%	-3%	0%	-2%	·	-2%
COc1ccc(Cl)cc1NC(=O)c1c(C(=O)Nc2cccc(C)c2C)sc2nc(C)cc(=O)n12	1%	·	·	·	-4%	·
Cc1c(/C(O)=C2\C(=O)C(=O)N(CCN(C)C)C2c2cccnc2)cnn1-c1ccccc1 (stereo not given)	2%	2%	?	3%	9%	2%
O=C(Nc1nc(-c2ccc(Cl)s2)cs1)c1ccco1	15µM*	?	?	3.2µM*	?	?
CSc1ccccc1OCc1cc(C(=O)NC(C)Cc2cccc(C)n2)no1 (stereo not given)	19µM*	?	?	?	·	-10%
C[C@H](NC(N)=O)C(=O)Nc1ccc(OCc2ccccc2)cc1	?	?	?	3.5µM*	16µM*	14%
CCOC(=O)c1c(C)nc2c(C)cccn12	2%	0%	1%	-6%	-58%	7%
COc1ccc(-c2cccc(NS(=O)(=O)c3ccc(C)s3)c2)nn1	-19%	·	·	·	·	·
Cc1ccc2nc(/C(C#N)=C/c3ccc(-c4cccc(Cl)c4)o3)[nH]c2c1	-17%	·	·	·	-1%	·
COc1ccccc1N1CCN(C(=O)CCn2c(=O)[nH]c3ccccc3c2=O)CC1	-1%	0%	-15%	-1%	17%	-5%
